Measurements published in the supplement of paper PMC6555819.

What was measured:
Experiment in all cases: PBM binding z-score (relative to random genomic background probes); higher = stronger binding; sequences stand for … in GC…GCGATTGACAGCGTAGAATGAAGG
[1] = tested on: PPARg:RXRa DBDmut IVT, anti-RXR (DBD mutation: RXRa K156A/R161A, NR concentration 270 nM, RXRa partner concentration 90 nM)
How it was run: (§1)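 Ligand-free nuclear receptor dimers were applied to custom Agilent 4×180K protein-binding microarrays whose double-stranded probes carried direct-repeat seeds, single-nucleotide variants, half-site ablations and random human genomic background sequences in 34-nt variable regions. Incubation lasted 1 h. Binding z-scores were computed against the random background probes from regression-normalized fluorescence.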

[2] = tested on: PPARg:RXRa IVT, anti-PPARg (NR concentration 270 nM, RXRa partner concentration 90 nM)
How it was run: as §1

[3] = tested on: PPARg DBDmut:RXRa IVT, anti-PPARg (DBD mutation: PPARg1 K132A/R137A, NR concentration 270 nM, RXRa partner concentration 90 nM)
How it was run: as §1

[4] = tested on: PPARg DBDmut IVT, anti-PPARg (DBD mutation: PPARg1 K132A/R137A, NR concentration 270 nM)
How it was run: as §1

[5] = tested on: PPARg homodimer (NR concentration 180 nM)
How it was run: as §1

[6] = tested on: PXR:RXRa (NR concentration 270 nM, RXRa partner concentration 90 nM)
How it was run: as §1

[7] = tested on: PXR homodimer (NR concentration 270 nM)
How it was run: as §1

[8] = tested on: RARa:RXR (NR concentration 270 nM, RXRa partner concentration 90 nM)
How it was run: as §1

[9] = tested on: RARa homodimer (NR concentration 270 nM)
How it was run: as §1

[10] = tested on: RARb:RXRa (NR concentration 270 nM, RXRa partner concentration 90 nM)
How it was run: as §1

[11] = tested on: RARb homodimer (NR concentration 270 nM)
How it was run: as §1

[12] = tested on: RARg:RXRa (NR concentration 270 nM, RXRa partner concentration 90 nM)
How it was run: as §1

[13] = tested on: RARg homodimer (NR concentration 270 nM)
How it was run: as §1

[14] = tested on: RXRa DBDmut IVT, anti-RXR (DBD mutation: RXRa K156A/R161A, NR concentration 90 nM)
How it was run: as §1

[15] = tested on: RXRa homodimer (NR concentration 180 nM)
How it was run: as §1

[16] = tested on: THRa:RXRa (NR concentration 90 nM, RXRa partner concentration 90 nM)
How it was run: as §1

[17] = tested on: THRa homodimer (NR concentration 90 nM)
How it was run: as §1

[18] = tested on: VDR homodimer (NR concentration 270 nM)
How it was run: as §1

Sequence	PBM binding z-score [1]	PBM binding z-score [2]	PBM binding z-score [3]	PBM binding z-score [4]	PBM binding z-score [5]	PBM binding z-score [6]	PBM binding z-score [7]	PBM binding z-score [8]	PBM binding z-score [9]	PBM binding z-score [10]	PBM binding z-score [11]	PBM binding z-score [12]	PBM binding z-score [13]	PBM binding z-score [14]	PBM binding z-score [15]	PBM binding z-score [16]	PBM binding z-score [17]	PBM binding z-score [18]
ATCCCTAGGTAAGACTCAGTTCAGTGAAGAACGC	0.0897	-0.242	-0.265	0.674	0.578	1.06	1.32	0.256	0.532	0.244	0.754	-0.0118	-0.0617	0.567	0.0289	0.832	1	1.07
CCTGCTAGGTCAATGGTCAGCTTAAGCAGCTCGC	4.75	4.06	-0.513	-0.387	1.92	1.05	-0.588	1.88	-0.443	3.84	3.14	3.62	4.2	2	2.25	2.31	0.712	0.066
ATCTCTAGGTAAGACTCAGTTCAGTGATGAACGC	1.78	1.28	1.15	1.33	1.36	0.974	1.63	0.24	0.763	0.357	0.637	0.588	0.547	0.656	0.315	0.739	0.755	1.4
TAGCCTAGGTCAGATCGGGCCAGCATACGCTATA	0.377	1.4	-0.988	-0.801	0.0554	0.945	-0.628	1.3	-0.92	3.09	2.06	2.68	3.52	-0.834	1.72	4.27	0.0653	-0.746
CGTCAAAGTTCAACTAAGGTAACGTAAAGCACGC	0.3	2.33	1.23	0.815	2.8	5.69	3.56	4.67	2.05	5.43	4.51	5.92	6.41	4.68	5.28	5.33	1.93	3.26
CTCGAAAGGTCGGCTGAGGTGAGTATACGGATAA	-0.0166	1	-0.0144	-0.891	1.16	4.09	-0.42	3.02	-0.275	3.56	2.61	3.82	3.8	0.843	3.44	5.13	1.12	0.549
CTCGAAAAGTCGGTTGAGGTGAGTATACGGATAA	-0.249	0.59	-0.0972	-0.5	0.0605	-0.0703	-0.0272	1.45	0.0114	0.371	0.0667	0.446	0.172	-0.0991	0.212	3.57	1.15	-0.144
TTACCATGGTGAAAGGTCGTTGATGCACGCCTTG	0.72	2.89	0.347	-0.209	0.983	2.74	0.676	3.2	-0.159	1.94	2.03	2.17	1.04	0.434	3.19	1.64	0.0302	1.19
TCTTGTAGATCAAGCAGGTTCAGAAAGCCTGAGT	1.67	0.23	-0.203	-0.258	-0.265	1.42	0.458	0.45	-0.397	-0.164	-0.055	-0.213	-0.414	0.872	0.0665	0.613	-0.659	2.13
TATACAGGGTCAAAGGCCAGACTACGAATGTCGA	2.56	5.03	3.07	1.98	2.4	4.42	0.626	6.23	1.41	4.56	3.59	5.73	5.23	3.01	6.99	3.6	0.88	2.33
CCTATTAGTTGACCATAAGTGCAACCGAAGCTCG	0.899	0.364	1.12	0.839	1.89	1.11	1.66	0.812	2.6	0.81	1.59	0.741	0.841	1.18	0.751	0.954	1.18	1.81
TGTCAAAGTGCAAAGGTAACGTAAGTATCCACAC	0.00516	2.98	0.574	0.92	1.09	1.76	0.397	2.57	0.0756	2.38	1.33	2.55	1.78	0.968	2.55	1.94	-0.723	0.351
CCTACTGGGCCATCAGTTCATTGATATCAACGTT	4.11	3.98	0.61	0.651	0.245	1.18	2.78	0.106	0.0148	0.462	0.932	0.31	0.439	0.88	-0.0335	0.411	0.333	3.3
TCTTGTAGATCAAGCAGGTTAAGTAAGCCTGAGT	1.68	0.377	0.298	-0.27	0.192	0.295	0.247	0.198	-0.203	0.138	0.0988	-0.201	-0.463	0.439	0.0943	0.33	-0.503	-0.0277
CGAACTAGGTCAAAACAGGACAGTGAAGGATGAT	7.83	8.1	3.19	2.56	2.39	2.05	-0.00978	2.02	0.444	3.33	2.27	3.48	3.77	1.49	2.25	4.13	0.485	0.573
TGTCAAAGTTCAAAGGTAATGTAAGTATCCACAC	0.141	4.47	1.92	1.26	3.02	5.65	3.61	5.92	1.41	4.94	3.63	5.97	5.84	4.44	6.5	3.15	-0.177	3.96
